Each structure is given as a SMILES string. Results filed as inconclusive are left out. Values without a mark were called inactive. The source made the active and inactive calls. Calls follow the shape of the dose curve; as a rule, active = well fitted inhibition curve with a large enough effect in the repeat runs; inconclusive = weak or mixed curves; inactive = flat fitted curve, though single readings scatter.
% is scaled to controls: 0 for no effect and ±100 for the full control effect.

Chain of Luciferin 4-monooxygenase (Photinus pyralis) (P08659 whole entry, looked up): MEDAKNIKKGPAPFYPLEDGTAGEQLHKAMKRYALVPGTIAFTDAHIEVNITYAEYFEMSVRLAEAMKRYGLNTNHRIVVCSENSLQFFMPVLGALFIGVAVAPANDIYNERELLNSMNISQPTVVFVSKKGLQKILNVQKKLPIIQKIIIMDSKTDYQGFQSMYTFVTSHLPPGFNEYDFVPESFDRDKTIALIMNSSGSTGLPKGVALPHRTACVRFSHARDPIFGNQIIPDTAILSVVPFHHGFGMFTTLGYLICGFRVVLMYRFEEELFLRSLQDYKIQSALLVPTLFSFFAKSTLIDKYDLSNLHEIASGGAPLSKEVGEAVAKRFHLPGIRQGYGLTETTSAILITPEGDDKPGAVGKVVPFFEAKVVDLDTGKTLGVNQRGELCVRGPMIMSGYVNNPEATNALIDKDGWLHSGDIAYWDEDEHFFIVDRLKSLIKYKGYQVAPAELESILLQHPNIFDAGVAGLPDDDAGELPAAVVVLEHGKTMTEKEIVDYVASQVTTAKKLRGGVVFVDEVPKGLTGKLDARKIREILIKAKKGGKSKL

The target of the test is Luciferin 4-monooxygenase (Photinus pyralis) (UniProt P08659). The test is described as follows: qHTS assay to identify small molecule inhibitors of firefly luciferase (AID 1224835). Also: nearly all actives have a fitted effect of over 25% in size. The conditions noted are these: purified P. pyralis luciferase, luminescence inhibition; series mostly up to 115 µM; activity change, negative = inhibition: at the top concentration. An excerpt:
U.S. Tox21 Program National Center for Advancing Translational Sciences [NCATS] NIH Chemical Genomics Center [NCGC] U.S. Environmental Protection Agency [EPA] National Institutes of Environmental Health Sciences [NIEHS] National Toxicology Program [NTP] U.S. Food and Drug Administration [FDA] Tox21 Assay Overview: Firefly (Photinus pyralis) luciferase is one of the most commonly used transcriptional reporters. Firefly luciferase reporter-gene assays are generally considered one of the most sensitive assay types (Wood, 1995; Wood, 1998). However, it was initially observed, in 1991, by Thompson et al., that compounds that resemble the substrates of firefly luciferase (FLuc) can act as competitive inhibitors of the enzyme, and that these compounds, upon interaction with luciferase in the cell, can actually stabilize the protein and increase its half-life. Previous profiling work by other groups to determine the prevalence of compounds that affect FLuc enzymatic activity (PubChem AID 411) identified that ~3% of the MLSMR library (then at ~72K) inhibited FLuc. […] Thus the Tox21 10K library is profiled for activity against FLuc using a biochemical assay of purified FLuc and KM concentrations of FLuc substrates (D-luciferin and ATP).
These assay plates were then treated with 23nL of compound or DMSO using a Kalypsys pin tool, which allows for delivery of a 6-point interplate titration of each compound to the assay plate (quantitative HTS.) 1 uL of firefly luciferase mix (containing 50 mM Tris acetate, pH 7.6, 0.04 uM P. pyralis luciferase, 0.01% Tween, 0.05% BSA and dH2O) was then delivered by FRD to each well. Luciferase activity was then measured using a ViewLux CCD imager.
With `CCOC(=O)[C@H](CCc1ccccc1)N[C@H]1CCc2ccccc2N(CC(=O)O)C1=O`, the “activity change, negative = inhibition” value was 7.98% [at 52.9 µM].
Regarding `Cc1ccc(C(=O)C(C)CN2CCCCC2)cc1` (stereo not given), the “activity change, negative = inhibition” value was -1.32% [at 52.9 µM].
With `CN(c1nccc(=O)[nH]1)C1CCN(c2nc3ccccc3n2Cc2ccc(F)cc2)CC1`, the “activity change, negative = inhibition” value is 1.9% [at 52.9 µM].
Consider `C1CCC2OC2C1` (stereo not given), for which the “activity change, negative = inhibition” value is 0.498%.
As to `NCc1ccccc1`, the “activity change, negative = inhibition” value was 1.25%.
Consider `CCOc1ccc2[nH]cc(C(=O)NCc3ccccc3)c(=O)c2n1`, for which the “activity change, negative = inhibition” value was 0.667%.
For `CCOC(=O)C1=NN(c2ccccc2)C(=O)C1`, the “activity change, negative = inhibition” value was -4.49%.
With `CN1CCC(=C2c3ccccc3C=Cc3ccccc32)CC1`, the “activity change, negative = inhibition” value is -0.896% [at 52.9 µM].
`CCCCOc1ccc(CC(=O)NO)cc1`: the “activity change, negative = inhibition” value was -5.65% [at 52.9 µM].
The same measure, in the same setting: for `CC1(C)[C@H]2CC[C@]1(C)[C@H](O)C2` the value was -3.64%; for `COc1ccc(OC)c(OC)c1`, -0.822%.
As to `CCCCC(CC)COCCCN` (stereo not given), the “activity change, negative = inhibition” value was 0.0302%.
Consider `C=CC(=O)OCC(C)OCC(C)OCC(C)OC(=O)C=C` (stereo not given), for which the “activity change, negative = inhibition” value was 2.31%.
For `CCN(CC)CCc1nc(-c2ccccc2)no1`, the “activity change, negative = inhibition” value is -1.81% [at 52.9 µM].
Take `CC(=O)N(O)CCCCCNC(=O)CCC(=O)N(O)CCCCCNC(=O)CCC(=O)N(O)CCCCCN`: the “activity change, negative = inhibition” value was -0.634% [at 52.9 µM].
The same measure, in the same setting: for `CCOC(=O)C1=C(C)NC(C)=C(C(=O)OC)C1c1cccc([N+](=O)[O-])c1` (stereo not given) the value was -3.71% [at 52.9 µM].
Regarding `Cc1cc(NC(=O)C(=O)O)cc(C)c1Oc1ccc(O)c2c1CCC2`, the Potency is 35.6 µM (active).
As for `OC(CCN1CCCCC1)(c1ccccc1)C1CCCCC1` (stereo not given), the “activity change, negative = inhibition” value is 2.96% [at 52.9 µM].
With `CCCCc1cc2ccccc2c(OCCN(C)C)n1`, the “activity change, negative = inhibition” value was -2.25% [at 52.9 µM].
Still for that read-out and setting: for `C[Si](C)O[Si](C)(C)O[Si](C)(C)O[Si](C)C` the value was 5.22%.
Consider `CCCCCC/C=C/C=O`, for which the “activity change, negative = inhibition” value was -0.586%.
With `CC(=O)/C(C)=C/C1C(C)=CCCC1(C)C` (stereo not given), the “activity change, negative = inhibition” value is 0.197%.
On the same count and under the same terms, for `CC(C)c1cccc(C(C)C)c1NC(=O)NS(=O)(=O)c1cc(C(C)(C)O)co1` the value was 2.16%; for `O=C(Cl)c1c(Cl)cccc1Cl`, 0.55%; for `CCCCCCCCCO`, -5.13%.
For `CC(C)(C)C1CCCCC1O` (stereo not given), the “activity change, negative = inhibition” value was -10.9%.
Same read-out and setting: for `NC[C@H]1O[C@H](O[C@H]2[C@H](O)[C@@H](O[C@H]3O[C@H](CO)[C@@H](O)[C@H](N)[C@H]3O)[C@H](N)C[C@@H]2N)[C@H](O)[C@@H](O)[C@@H]1O` the value was 8.02% [at 10.5 µM]; for `S=C(S)NCCNC(=S)S`, -3.19%.
Turning to `C[C@@H](C1=C(CCN(C)C)Cc2ccccc21)c1ccccn1`, the “activity change, negative = inhibition” value was -2.01% [at 52.9 µM].
Same read-out and setting: for `CC(=O)c1c(C)c([N+](=O)[O-])c(C(C)(C)C)c([N+](=O)[O-])c1C` the value was 0.712%; for `CC(=O)NCCCS(=O)(=O)O`, 0.0362% [at 52.9 µM].
On the same count and under the same terms, for `CCCCOC(O)CC` (stereo not given) the value was 1.11%.
Same read-out and setting: for `CNCC[C@@H](Oc1ccccc1C)c1ccccc1` the value was 4.59% [at 52.9 µM]; for `O=c1[nH]cnc2ccccc12`, 6.02%; for `COc1ccccc1OC(=O)Oc1ccccc1OC`, -0.109% [at 52.9 µM].
Consider `CCCCCCCCCCCCC(=O)O`, for which the Potency was 63.5 µM (active).
Consider `O=C(/C=C/c1ccc(O)c(O)c1)O[C@@H]1C[C@](O)(C(=O)O)C[C@@H](O)[C@H]1O`, for which the “activity change, negative = inhibition” value was 0.47%.
Take `CC(=O)OCCc1ccccc1`: the “activity change, negative = inhibition” value was -0.676%.
For `CC1=CCC(C(C)C)C=C1` (stereo not given), the “activity change, negative = inhibition” value was 0.853%.
Still for that read-out and setting: for `C=Cc1c(C)c2cc3[nH]c(cc4nc(cc5nc(cc1[nH]2)C(C)=C5CCC(=O)O)C(CCC(=O)O)=C4C)c(C)c3C=C` the value was -6.95% [at 52.9 µM].

The values above are taken from PubChem BioAssay (Tox21).
